These results are taken from PubChem BioAssay (Tox21).

Structures are written as SMILES. Results filed as inconclusive are left out. Calls of active or inactive are those of the source. Unless noted, calls follow the shape of the dose curve; as a rule, active = well fitted curve in the direction sought with a large enough effect in the repeat runs; inconclusive = weak or mixed curves; inactive = no such curve, though single readings can be large; an effect the other way counts as inactive or inconclusive.

In experiment [1] the target is Peroxisome proliferator-activated receptor delta (Homo sapiens) (UniProt Q03181). In words: qHTS assay to identify small molecule agonists of the peroxisome proliferator-activated receptor delta (PPARd) signaling pathway (AID 743212; calls by dose curve; also: potency is read from the fitted curve at half-maximal effect). The gist of the method:
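Read-out: beta-lactamase FRET fluorescence after 2 h room-temperature incubation with LiveBLAzer B/G substrate. Cells were HEK293H carrying a UAS-bla reporter for PPARd, treated at 37 C with DMSO-dissolved compounds.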

A short description of experiment [2]: qHTS assay to identify small molecule antagonists of the peroxisome proliferator-activated receptor delta (PPARd) signaling pathway - cell viability counter screen (AID 743213). Also: nearly all actives have a fitted effect of over 50% in size. Also: potency is read from the fitted curve at half-maximal effect. In outline: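 Same-well viability: cells pre-incubated 5 h, dosed with compound plus 300 nM L165041, kept 17 h at 37 C, FRET substrate 2 h RT, then CellTiter-Glo 30 min RT and luminescence.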

Experiment [3] deals with Peroxisome proliferator-activated receptor delta (Homo sapiens) (UniProt Q03181). Kind of experiment: qHTS assay to identify small molecule antagonists of the peroxisome proliferator-activated receptor delta (PPARd) signaling pathway (AID 743215; active = well fitted inhibition curve with a large enough effect in the signal ratio in the repeat runs, not every such curve was filed as active; the % refers to the signal ratio;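 also: cells stimulated with agonist L165041 at 300 nM final during compound exposure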; also: potency is read from the fitted curve at half-maximal effect). In outline: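 Cells: HEK293H with a UAS-driven beta-lactamase reporter responsive to PPARd. Compounds were co-added with L165041 (300 nM, final) and incubated 17 h at 37 C before a 2 h room-temperature FRET substrate step and fluorescence reading.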
Peroxisome proliferator-activated receptor delta (Homo sapiens), sequence (Q03181 whole entry, looked up): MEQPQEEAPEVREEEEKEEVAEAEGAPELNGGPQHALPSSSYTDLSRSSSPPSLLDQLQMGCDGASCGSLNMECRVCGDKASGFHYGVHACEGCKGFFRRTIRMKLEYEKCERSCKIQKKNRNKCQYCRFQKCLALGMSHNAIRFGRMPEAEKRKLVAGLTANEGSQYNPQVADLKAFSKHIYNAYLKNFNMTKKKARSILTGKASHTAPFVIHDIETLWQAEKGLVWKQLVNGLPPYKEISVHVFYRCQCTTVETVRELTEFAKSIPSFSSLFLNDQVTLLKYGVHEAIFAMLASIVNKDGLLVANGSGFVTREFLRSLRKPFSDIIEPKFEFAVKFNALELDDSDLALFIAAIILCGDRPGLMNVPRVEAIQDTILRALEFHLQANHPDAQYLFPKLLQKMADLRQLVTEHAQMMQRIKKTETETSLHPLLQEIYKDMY

Experiment [4] in a line: qHTS assay to identify small molecule agonists of the farnesoid-X-receptor (FXR) signaling pathway - cell viability counter screen (AID 743218). Also: nearly all actives have a fitted effect of over 45% in size. Also: potency is read from the fitted curve at half-maximal effect. The gist of the method: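 Cells were seeded, left 5 h at 37 C and 5% CO2, then dosed with compound in DMSO for 16 h. After the beta-lactamase FRET read, CellTiter-Glo was added and luminescence measured 30 min later.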
Experiment [5] can be described thus: qHTS assay to identify small molecule antagonists of the farnesoid-X-receptor (FXR) signaling pathway - cell viability counter screen (AID 743221; active = well fitted cell-killing curve with a large enough effect in the repeat runs, not every such curve was filed as active; also: nearly all actives have a fitted effect of over 50% in size; also: potency is read from the fitted curve at half-maximal effect). In outline: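 HEK 293T FXR-bla cells, 5 h pre-incubation; compound + CDCA 50 uM final, 16 h, 37 C; beta-lactamase FRET read first, then CellTiter-Glo luminescence, 30 min RT.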
The target of experiment [6] is Vitamin D3 receptor (Homo sapiens) (UniProt P11473). Kind of experiment: qHTS assay to identify small molecule antagonists of the vitamin D receptor (VDR) signaling pathway (AID 743223; active = well fitted inhibition curve with a large enough effect in the signal ratio in the repeat runs, not every such curve was filed as active; the % refers to the signal ratio). The gist of the method:
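Beta-lactamase reporter read-out: FRET substrate fluorescence after 2 h at room temperature, following 16 h exposure of VDR-bla cells to test compound plus 3 nM (final) 1alpha,25-dihydroxyvitamin D3 agonist at 37C.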

Experiment [7] can be described thus: qHTS assay to identify small molecule agonists of the vitamin D receptor (VDR) signaling pathway - cell viability counter screen (AID 743224). Also: nearly all actives have a fitted effect of over 50% in size. Also: potency is read from the fitted curve at half-maximal effect. The gist of the method: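 Cells: VDR-bla, 2,000/well, settled 4 h. Treatment: compounds in DMSO, 16 h, 37C/5% CO2. Readout: CellTiter-Glo luminescence after 30 min RT.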
Experiment [8] is described as follows: qHTS assay to identify small molecule antagonists of the vitamin D receptor (VDR) signaling pathway - cell viability counter screen (AID 743225). Also: nearly all actives have a fitted effect of over 50% in size. Also: potency is read from the fitted curve at half-maximal effect. The gist of the method:
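Viability counter screen run in the same wells as the beta-lactamase reporter assay: HEK 293T VDR-UAS-bla cells, 16 h compound exposure at 37C with 3 nM (final) 1-alpha,25-dihydroxyvitamin D3. CellTiter-Glo luminescence, 30 min, room temperature.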

Experiment [9] is described as follows: qHTS assay to identify small molecule agonists of the NFkB signaling pathway - cell viability counter screen (AID 1159515; calls by dose curve; also: nearly all actives have a fitted effect of over 55% in size; also: potency is read from the fitted curve at half-maximal effect). In outline:
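Cells are seeded (2,000 NFkB-bla ME-180 per well), rested overnight, and dosed with DMSO-dissolved compounds for 5 hr at 37 C. Viability is then read by CellTiter-Glo luminescence after 30 min at room temperature.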

Experiment [10] in a line: qHTS assay to identify small molecule agonists of the endoplasmic reticulum stress response signaling pathway - cell viability counter screen (AID 1159517; calls by dose curve; also: nearly all actives have a fitted effect of over 50% in size; also: potency is read from the fitted curve at half-maximal effect). In outline: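 Steps: seed 1,500 ESRE-bla HeLa cells per well; incubate overnight at 37 C, 5% CO2; add compounds in DMSO for 5 hr; run FRET substrate 2 hr RT; add CellTiter-Glo, wait 30 min, read luminescence.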
The nature of experiment [11]: qHTS assay to identify small molecule antagonists of the retinoid-related orphan receptor gamma (ROR-gamma) signaling pathway - cell viability counter screen (AID 1159520). Also: nearly all actives have a fitted effect of over 50% in size. Also: potency is read from the fitted curve at half-maximal effect. In outline:
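Tet-on ROR gamma CHO cells were given compounds for 2 hr, then doxycycline hyclate at 1 uM final, and incubated 16 hr at 37 C. Viability was measured as ATP content by CellTiter-Glo luminescence.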

In experiment [12] the target is Nuclear receptor ROR-gamma (Homo sapiens) (UniProt P51449). In words: qHTS assay to identify small molecule antagonists of the retinoid-related orphan receptor gamma (ROR-gamma) signaling pathway (AID 1159521; also: nearly all actives have a fitted effect of over 50% in size; also: potency is read from the fitted curve at half-maximal effect). In outline: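 Luminescence readout (ONE-Glo, 30 min RT) after 16 h doxycycline induction; loss of signal scored as antagonism. CHO cells with TET-inducible RORγ and RORE-LUC reporter; compounds added 2 h before 1 uM final doxycycline.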

Experiment [13] can be described thus: qHTS assay to identify small molecule agonists of the AP-1 signaling pathway - cell viability counter screen (AID 1159525; calls by dose curve; also: nearly all actives have a fitted effect of over 55% in size; also: potency is read from the fitted curve at half-maximal effect). The gist of the method: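 Same-well cytotoxicity counter screen of the Tox21 10K library in ME-180 cells. The readout is ATP-dependent luminescence after 5 h compound treatment. Data are normalised to DMSO and tetra n-octyl ammonium bromide controls.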

A short description of experiment [14]: qHTS assay to identify small molecule agonists of the RXR signaling pathway - cell viability counter screen (AID 1159529). Also: nearly all actives have a fitted effect of over 50% in size. Also: potency is read from the fitted curve at half-maximal effect. In outline:
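Luminescence from CellTiter-Glo (30 min, RT) measured viability in the same wells as the beta-lactamase reporter readout. Cells: GeneBLAzer RXR-alpha HEK 293T, 2% charcoal-stripped FBS. Compound exposure 16 hr, 37 C.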

Experiment [15] has as its target Bile acid receptor (Homo sapiens) (UniProt Q96RI1). In words: qHTS assay to identify small molecule agonists of the farnesoid-X-receptor (FXR) signaling pathway (AID 743220; active = well fitted activation curve with a large enough effect in the signal ratio in the repeat runs, not every such curve was filed as active; the % refers to the signal ratio). The gist of the method: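 FXR-UAS-bla HEK 293T cells carrying a UAS-driven beta-lactamase reporter were plated for 5 h at 37C/5% CO2, then exposed to DMSO-dissolved Tox21 10K compounds for 16 h at 37C. A LiveBLAzer B/G FRET substrate was loaded for 2 h at room temperature before fluorescence reading.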

The target of experiment [16] is Retinoic acid receptor RXR-alpha (Homo sapiens) (UniProt P19793). In words: qHTS assay to identify small molecule agonists of the RXR signaling pathway (AID 1159527; calls by dose curve; also: nearly all actives have a fitted effect of over 35% in size; also: potency is read from the fitted curve at half-maximal effect). The gist of the method:
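Agonist mode; 9-cis retinoic acid positive control. HEK 293T UAS-bla reporter cells, 2% charcoal-stripped FBS, 16 hr compound exposure at 37 C/5% CO2. LiveBLAzer B/G FRET substrate 2 hr RT; ex 405, em 460/530 nm.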

Experiment [17] deals with Bile acid receptor (Homo sapiens) (UniProt Q96RI1). Kind of experiment: qHTS assay to identify small molecule antagonists of the farnesoid-X-receptor (FXR) signaling pathway (AID 743217; active = well fitted inhibition curve with a large enough effect in the signal ratio in the repeat runs, not every such curve was filed as active; the % refers to the signal ratio; also: potency is read from the fitted curve at half-maximal effect). The gist of the method:
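Cells carrying a UAS-driven beta-lactamase reporter (GeneBLAzer FXR-UAS-bla HEK 293T) were plated and rested 5 h at 37 °C. Compounds in DMSO were added alongside chenodeoxycholic acid agonist at 50 uM final and left 16 h at 37 °C before FRET substrate readout.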

For experiment [18], the target named is Vitamin D3 receptor (Homo sapiens) (UniProt P11473). In words: qHTS assay to identify small molecule agonists of the vitamin D receptor (VDR) signaling pathway (AID 743222; calls by dose curve). In outline: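 Cells carrying a VDR-driven beta-lactamase reporter are seeded at 2,000 per well and rested 4 h. Compounds in DMSO are added for 16 h at 37C, and FRET substrate fluorescence is measured after 2 h at room temperature.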
Vitamin D3 receptor (Homo sapiens), sequence (P11473 whole entry, looked up): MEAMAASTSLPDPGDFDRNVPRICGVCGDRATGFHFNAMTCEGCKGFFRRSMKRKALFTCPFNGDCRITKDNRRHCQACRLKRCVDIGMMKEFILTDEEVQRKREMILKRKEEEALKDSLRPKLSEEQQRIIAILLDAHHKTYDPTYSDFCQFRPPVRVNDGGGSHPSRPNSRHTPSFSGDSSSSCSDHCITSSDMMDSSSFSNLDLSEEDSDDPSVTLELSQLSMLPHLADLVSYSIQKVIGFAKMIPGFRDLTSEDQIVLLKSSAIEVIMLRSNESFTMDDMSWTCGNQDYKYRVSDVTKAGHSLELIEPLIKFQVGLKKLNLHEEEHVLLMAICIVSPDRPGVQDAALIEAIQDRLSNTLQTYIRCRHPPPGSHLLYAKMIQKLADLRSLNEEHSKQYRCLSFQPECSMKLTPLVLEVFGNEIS

Bile acid receptor (Homo sapiens), sequence (Q96RI1 whole entry, looked up): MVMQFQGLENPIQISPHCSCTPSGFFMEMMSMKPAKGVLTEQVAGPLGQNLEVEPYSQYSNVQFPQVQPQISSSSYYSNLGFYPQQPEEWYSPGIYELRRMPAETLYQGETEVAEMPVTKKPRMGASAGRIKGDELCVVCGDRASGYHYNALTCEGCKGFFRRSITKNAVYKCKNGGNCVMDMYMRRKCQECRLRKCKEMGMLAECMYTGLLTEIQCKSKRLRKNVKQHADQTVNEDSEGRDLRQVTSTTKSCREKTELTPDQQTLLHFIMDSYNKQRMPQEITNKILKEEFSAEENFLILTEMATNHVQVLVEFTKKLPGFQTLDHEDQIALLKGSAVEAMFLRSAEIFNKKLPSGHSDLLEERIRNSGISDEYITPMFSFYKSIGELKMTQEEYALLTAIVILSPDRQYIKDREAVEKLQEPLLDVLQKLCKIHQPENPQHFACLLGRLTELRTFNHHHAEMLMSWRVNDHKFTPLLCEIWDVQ
Retinoic acid receptor RXR-alpha (Homo sapiens), sequence (P19793 whole entry, looked up): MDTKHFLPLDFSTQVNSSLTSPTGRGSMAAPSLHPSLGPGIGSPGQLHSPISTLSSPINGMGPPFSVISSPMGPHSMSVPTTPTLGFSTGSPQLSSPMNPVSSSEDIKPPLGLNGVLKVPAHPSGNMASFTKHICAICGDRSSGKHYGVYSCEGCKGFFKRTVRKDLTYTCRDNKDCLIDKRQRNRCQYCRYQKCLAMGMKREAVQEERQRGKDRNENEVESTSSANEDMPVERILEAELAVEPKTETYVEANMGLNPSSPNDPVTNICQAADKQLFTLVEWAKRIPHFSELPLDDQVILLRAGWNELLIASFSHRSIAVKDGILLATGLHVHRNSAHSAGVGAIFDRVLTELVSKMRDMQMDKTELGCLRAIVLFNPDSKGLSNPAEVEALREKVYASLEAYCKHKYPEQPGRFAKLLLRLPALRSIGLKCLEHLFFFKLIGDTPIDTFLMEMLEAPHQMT

Consider `O=C(NO)C1(NS(=O)(=O)c2ccc(Oc3ccc(F)cc3)cc2)CCOCC1`, for which the Potency result in experiment [1], in [2], in experiment [3], in experiment [4], in [5] and in [6] was “inactive” in each case. In addition, the Potency entry in experiment [7], in experiment [8], in experiment [9], in experiment [10], in experiment [11] and in [12] was “inactive” throughout. The Potency entry in [13] and in experiment [14] was “inactive” in each case.
Take `Cc1ccc2oc(CN(Cc3ccccc3)C(=O)Nc3c(F)cc(F)cc3F)c(-c3ccc(Cl)cc3)c2c1`: the Potency entry in experiment [2], in experiment [4], in [15], in [5], in experiment [7] and in experiment [9] was “inactive” throughout. The Potency entry in [10], in experiment [11], in experiment [13], in [16] and in experiment [14] was “inactive” in each case. For the same compound, the Potency in experiment [12] is 14.9 µM (active).
In the case of `CC1=C(/C=C/C(C)=C/C=C/C(C)=C/C=O)C(C)(C)CCC1`, the Potency entry in experiment [1] was “inactive”. In addition, the Potency is 43.4 µM (active) in [2]; 48.7 µM (active) in [3]; 61.3 µM (active) in experiment [17]; 48.7 µM (active) in [5]; 15.4 µM (active) in experiment [7]; 13.7 µM (active) in [8]. In addition, the Potency was 38.7 µM (active) in experiment [9]; 38.7 µM (active) in experiment [10]; 24.2 µM (active) in experiment [11]; 30.5 µM (active) in experiment [12]; 34.5 µM (active) in experiment [13]; 0.345 µM (active) in [16]. In experiment [14], the Potency was 19.4 µM (active).
With `Clc1ccc2cc3ccccc3cc2c1`, the Potency result in experiment [2], in experiment [3], in experiment [17], in experiment [15], in [5] and in experiment [7] was “inactive” throughout. Also, the Potency entry in experiment [8], in experiment [9], in [10], in experiment [11], in experiment [12] and in experiment [13] was “inactive” in each case. The Potency entry in [14] is “inactive”. Also, the Potency in experiment [16] was 54.9 µM (active).
For `CC(C)c1ccc2c(c1)CC[C@H]1[C@](C)(CN)CCC[C@]21C`, the Potency in experiment [2] is 21.9 µM (active); in experiment [4] it was 12.3 µM (active); in experiment [5], 54.9 µM (active); in experiment [7], 17.4 µM (active); in experiment [8], 43.6 µM (active); in experiment [9] it was 19.5 µM (active). Moreover, the Potency in experiment [10] is 9.77 µM (active); in experiment [11], 30.6 µM (active); in experiment [12], 30.6 µM (active); in [13], 54.9 µM (active); in experiment [14] it was 21.9 µM (active).
Consider `O=c1[nH]sc2ccccc12`, for which the Potency in experiment [2] was 17.4 µM (active); in experiment [4], 49 µM (active); in experiment [5], 49 µM (active); in experiment [7], 12.3 µM (active); in experiment [9], 49 µM (active); in experiment [10], 54.9 µM (active). Further, the Potency in [11] was 21.7 µM (active); in experiment [12], 17.2 µM (active); in [13], 34.7 µM (active); in [14], 19.5 µM (active). Besides, the Potency result in experiment [18] was “inactive”.
For the compound `Cc1nc(-c2ccc3c(c2)CCN(CCC2CCC(NC(=O)/C=C/c4ccc(F)cc4)CC2)CC3)no1` (stereo not drawn), the Potency in experiment [1] was 21.9 µM (active); in experiment [11], 15.4 µM (active); in experiment [12], 1.94 µM (active). The Potency entry in experiment [2], in experiment [17], in [4], in experiment [5], in [8] and in [9] was “inactive” in each case. Further, the Potency entry in [10], in [13] and in experiment [14] was “inactive” in each case.
